# Sampled rows, rich in hits. Any-hit rate of the full collection: about 10%.
# RORg inh: ROR gamma (mouse) transcription inhibition; P51450; Drosophila S2 Gal4-RORgamma UAS-luciferase reporter, 20 h; Potency, µM (series often up to 53.6 µM), without a hit: top-dose activity change, negative = inhibition, usual class: inhibitors; 310,000 tested, 5.4% active; AID 2551; note: % is set by controls: 0 for no effect and ±100 for the full control effect; nearly all actives have a fitted effect of over 60% in size
# Target sequence (P51450 whole entry, looked up, the tested form may be a part): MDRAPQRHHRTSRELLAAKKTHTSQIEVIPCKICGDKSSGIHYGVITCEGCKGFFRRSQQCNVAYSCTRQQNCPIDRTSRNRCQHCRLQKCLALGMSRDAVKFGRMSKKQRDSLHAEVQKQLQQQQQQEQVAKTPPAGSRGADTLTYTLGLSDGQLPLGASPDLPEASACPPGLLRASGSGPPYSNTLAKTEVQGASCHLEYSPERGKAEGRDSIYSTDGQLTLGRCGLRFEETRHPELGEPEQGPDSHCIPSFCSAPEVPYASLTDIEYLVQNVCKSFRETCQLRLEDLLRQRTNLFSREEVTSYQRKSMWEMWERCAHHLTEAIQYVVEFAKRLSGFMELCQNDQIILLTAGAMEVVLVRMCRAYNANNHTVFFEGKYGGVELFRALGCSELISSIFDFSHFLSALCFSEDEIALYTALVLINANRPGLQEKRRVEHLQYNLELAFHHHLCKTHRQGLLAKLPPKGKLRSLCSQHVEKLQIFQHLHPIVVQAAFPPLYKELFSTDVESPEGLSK
#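 Luminescence from a UAS-regulated Photinus luciferase reporter in stably transfected Drosophila Schneider cells is measured; decreased signal marks ROR gamma inhibition. Fusion expression is induced by 700 uM copper sulfate for 20 hr.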
# Gal4-VP16 FLuc: counter-screen for ROR gamma inhibitors: Gal4-VP16 reporter | Drosophila S2 Gal4-VP16 UAS-luciferase, luminescence, 20 h | Potency, µM (titrated, usually from 53.6 µM), for inactives: at the highest dose activity, negative = inhibition, usual class: inhibitors | 310,000 tested, 3.5% active | AID 2546;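 note: Gal4-VP16 expression switched on by copper sulfate through the metallothionein promoter; % is set by controls: 0 for no effect and ±100 for the full control effect; nearly all actives have a fitted effect of over 50% in size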
# SW480 rereplic: inducers of DNA re-replication in SW480 colon cancer cells | SW480 DNA re-replication, Hoechst DNA content imaging, 48 h | Potency, µM (titrated, usually from 46.1 µM), without a hit: at the highest dose re-replication activation, actives largely listed as activators | 340,000 tested, 1.8% active | AID 624297; note: % of control where 0% means no effect; nearly all actives have a fitted effect of over 55% in size
#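 Per well, 250 cells were exposed to pinned compound for 48 hr. Nuclear DNA was visualised with Hoechst (40 min, 37 C) and total object intensity recorded by fluorescence scanning.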
# ELG1 DNA repair: ELG1-dependent DNA repair inhibition; AID 504467; 330,000 tested, 2.3% active; Potency, µM (series often up to 46.1 µM), without a hit: top-dose activity change, negative = inhibition, hits mostly inhibitors; HEK293T ELG1-luciferase reporter, luminescence, 16 h; DNA damage induced by 5-fluorouridine; note: % is set by controls: 0 for no effect and ±100 for the full control effect; nearly all actives have a fitted effect of over 55% in size
#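 Step one: seed 2,000 cells per well. Step two: pin-transfer compound or DMSO alongside 5-fluorouridine. Step three: incubate 16 hr, 37 °C, 5% CO2. Step four: add ONE-Glo, wait 30 min, read luminescence.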
# MCF10A rerep: DNA re-replication induction in MCF 10a cells; MCF 10A DNA re-replication, Hoechst nuclear intensity, 48 h; Potency, µM (titrated, usually from 46.1 µM), for the others: at the top dose activity, positive = re-replication, usual class: activators; 350,000 tested, 2.9% active; AID 624296; note: % of control where 0% means no effect; nearly all actives have a fitted effect of over 50% in size
# The depositor's hits bear a star; ? = inconclusive; · = no result given; [ ] = dose if it differs, or a comment. Calls come from the whole dose curve; as a rule, active = well fitted curve in the direction sought with a large enough effect; inconclusive = small, poorly fitted or top-dose-only effect, or another doubt; inactive = no such curve, though single readings can be large; an effect the other way counts as inactive or inconclusive. Potency is the fitted concentration of half-maximal effect.
SMILES,RORg inh,Gal4-VP16 FLuc,SW480 rereplic,ELG1 DNA repair,MCF10A rerep
Cc1[nH]c2ccccc2c1SCC(=O)N1CCCCC1,9%,?,15%,2%,5.8µM*
CCOc1ccc2c(c1)c(N=O)c(O)n2C,-19%,3%,1%,23%,12%
O=C(CCCSc1nc2ccccc2[nH]1)Nc1nnc(-c2ccccc2)o1,13µM*,-22%,-7%,?,1%
Cc1cccc(/C=N/NC(=O)c2cc(C3CC3)nc3ccccc23)n1,?,?,-5%,-1%,-1%
Cc1cccc(N2C(=O)CC(Sc3nc(-c4ccccc4)c4cc(Cl)ccc4n3)C2=O)c1 (configuration not stated),2.8µM*,?,-5%,1%,11%
CCOc1c(C)cnc2c1c(=O)n(Cc1ccc(Cl)cc1)c(=O)n2C,-33%,0%,?,4%,-3%
COc1ccccc1C(CCN(Cc1cccs1)C(C)=O)c1ccco1 (configuration not stated),?,2%,2%,-9%,19%
Cc1ccc(-c2csc(/C=C3/SC(C)C(=O)N3CC(=O)Nc3ccccc3F)n2)cc1 (configuration not stated),·,·,?,·,21µM*
Cc1ccc(C(=O)N/C(=C/c2cccs2)C(=O)NCc2ccco2)cc1,24%,11%,1%,7%,1%
COc1ccc2nc(NC(=O)CCn3cccc3)sc2c1,12%,0%,1%,26%,2%
Cc1csc(NC(=O)CSCC(=O)O)c1-c1nc2ccccc2s1,-42%,8.9µM*,-1%,?,20%
c1ccc(-c2ccccc2OCCCCN2CCCCCC2)cc1,41%,-8%,?,?,18%
CCC(=O)c1ccc(OCc2cn(CC(=O)c3ccc(O)cc3)nn2)cc1,·,·,-7%,·,-41%
O=C(NC1CCCCCC1)C(=S)NCCc1ccccc1,41%,4%,-83%[1.84 µM],?,?
Cc1nc2cc(NC(=O)NC(C)(C)C)ccc2n1C,-5%,-2%,-117%,?,-2%
COc1ccccc1C(=O)Nc1ccc(S(=O)(=O)N2CCCCC2c2cccnc2)cc1 (configuration not stated),5%,1%,16%,23µM*,2%
N#Cc1cccc(NC(=O)COC(=O)c2ccc3c(=O)n4c(nc3c2)CCC4)c1,-11%,-4%,·,16%,·
CCc1ccc2c(c1)c1nc(C)sc1n2CC,10µM*,11µM*,2%,0%,15%
CCSc1nc2c(cnn2-c2ccccc2)c(=O)n1N,-33%,-3%,3%,?,-42%
Cc1onc(-c2ccccc2Cl)c1C(=O)NCc1nnnn1-c1ccc(F)cc1,·,·,0%,-17%,2%
Cc1cc(C(=O)CCl)c(C)n1-c1c(C)n(C)n(-c2ccccc2)c1=O,?,?,21µM*,?,5.2µM*
CC[C@]1(c2cccc(C)c2)C(=O)N(C(=O)OC)N1C(=O)OC,2%,0%,1%,?,?
COc1cccc(NC(=O)Nc2nc(SC)ns2)c1,?,?,?,?,4%
Cc1ccc(Cl)cc1N1CCN(C(=O)C2CCN(S(=O)(=O)c3c(C)nn(C)c3C)CC2)CC1,?,-8%,?,18µM*,?
CC1=C(C(=O)OC(C)C)C(c2cccc([N+](=O)[O-])c2)C(C(=O)OC2CN(C(c3ccccc3)c3ccccc3)C2)=C(N)N1 (configuration not stated),?,?,?,·,21µM*
SMILES,RORg inh,Gal4-VP16 FLuc,SW480 rereplic,ELG1 DNA repair,MCF10A rerep
O=c1[nH]c2ccccc2nc1Cc1ccccc1,11%,-1%,-19%,-8%,19%
COc1ccc(-c2c(-c3cc(OC)c(OC)c(OC)c3)noc2C)cn1,10%,5%,7.3µM*,26%,1.6µM*
COc1ccc(CC(=O)Nc2nn(C)c3nc4c(C)cccc4cc23)cc1,-10%,-4%,?,-11%,3.3µM*
Cc1nc(-c2ccc(C(=O)Nc3ccccc3F)cc2)cs1,8.9µM*,8.9µM*,-8%,?,-2%
Oc1c(N=NC(=S)Nc2ccccc2F)c2ccccc2n1Cc1cccc(Cl)c1,?,3.5µM*,0%,?,7%
Cc1[nH]n(-c2ccccc2)c(=O)c1N=Nc1cccc(C(=O)O)c1,?,2.8µM*,1%,?,-4%
Cc1c(C(=O)OC2CCCC2)[nH]c2c1C(=O)CC(c1ccco1)C2 (configuration not stated),159%,1%,?,-10%,?
C=C(CC(=O)OC)C[C@]1(CC(=O)OC)CC2(CC=C(C)C)C(=O)C(C(=O)c3ccccc3)=C(OC(=O)c3ccc(Br)cc3)C(CC=C(C)C)(C1)C2=O (some centres not stated),-8%[10 µM],-4%[10 µM],·,·,·
C=CCn1c(COc2ccccc2OC)nc2ccccc21,?,?,-2%,30%,12%
COC(=O)c1cc(NC(=O)c2ccc([N+](=O)[O-])cc2)c(=O)oc1C,26%,0%,?,-5%,-1%
O=C(Nc1ccc2c(c1)OCO2)c1cc(-c2ccccc2Cl)on1,-28%,5%,2%,?,2%
COc1cc(/C=N/Nc2ccccc2[N+](=O)[O-])cc(OC)c1O,29%,1%,-4%,2%,-1%
CSc1nc2ccccc2cc1/C=C(\C#N)c1ccc(Cl)c(Cl)c1,4%,-4%,?,8%,7.3µM*
Cc1cc(N2CCOCC2)nc2ccc(NC(=O)CCC(=O)N3CCN(c4cccc(C(F)(F)F)c4)CC3)cc12,39%,?,19%,?,15µM*
CCn1cc2nc(SCC(=O)Nc3ccc(OC)c(OC)c3)n(Cc3ccc(OC)cc3)c(=O)c2n1,-55%,-26%,-8%,-16%,6%
Cc1ccc(N2CCN(S(=O)(=O)c3ccc4oc(=O)ccc4c3)CC2)cc1Cl,-28%,-8%,-1%,1%,17%
CCOC(=O)c1c(C)[nH]c(=S)c(C#N)c1-c1ccc(OC)cc1,13µM*,?,-2%,0%,0%
Cc1nc2ccc(Br)cn2c1C(=O)N/N=C\c1ccc(C(C)C)cc1,5.6µM*,5µM*,-2%,?,6%
COc1ccccc1N/C(N)=N/c1nc(CSc2ccc(C)cc2)cc(=O)[nH]1,-32%,7.9µM*,0%[9.22 µM],10µM*,-2%
CCCOc1ccc(-c2c(C(=O)N/N=C/c3ccsc3)nnn2-c2nonc2N)cc1,7.9µM*,?,-11%,-5%,-6%
Cc1onc(-c2ccccc2)c1C1=N/C(=C\c2ccccc2F)C(=O)O1,39%,6%,-3%,1%,5%
CCOc1ccc(N(C(=O)c2ccccc2Cl)C2=NC(C)(C)CS2)cc1,3.2µM*,-16%,4%,?,-4%
CCn1ncc(/C=N\NC(=O)c2csc3ccccc23)c1C,10µM*,?,12µM*,?,10µM*
